High-throughput results: PubChem, The Scripps Research Institute Molecular Screening Center
Sampled rows, rich in hits. Any-hit rate of the full collection: about 3.5%.
GPR151 activ = activates the human receptor GPR151; activation, % at 11.2 µM; 650,000 tested, 1% active; Q8TDV0; PathHunter beta-arrestin GPR151 cells, luminescence; in the data active means activation above about 4.9%;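 further: 0% = median of compound wells and 100% = cells with positive control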
TEAD-YAP inh = TEAD-YAP interaction inhibition | AID 1259422 | 640,000 tested, 1.4% active | inhibition, % at 9.12 µM | HEK-TIYL cells, TEAD-Gal4/YAP UAS-luciferase luminescence; in the data active means inhibition above about 32%;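 further: 0% = median of test compound wells and 100% = reference inhibitor wells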
FBW7 act = activators of human E3 ligase FBW7 | Q969H0 | AID 1259310 | AlphaScreen FBW7–phospho-cyclin E peptide binding, activator screen | normalized activity (activation), % at 26.1 µM | 650,000 tested, 0.13% active; in the data active means normalized activity above about 1.9%;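 further: purified mutant Fbw7 with reduced substrate affinity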
MITF primary = blocks human microphthalmia-associated transcription factor. inhibition, % at 2.6 µM. AlphaScreen MITF homodimerization, bead proximity signal. O75030. AID 1259374. 650,000 tested, 0.91% active; in the data active means inhibition above about 50%;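 further: 0% = vehicle wells with protein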
Target sequence (O75030 whole entry, looked up): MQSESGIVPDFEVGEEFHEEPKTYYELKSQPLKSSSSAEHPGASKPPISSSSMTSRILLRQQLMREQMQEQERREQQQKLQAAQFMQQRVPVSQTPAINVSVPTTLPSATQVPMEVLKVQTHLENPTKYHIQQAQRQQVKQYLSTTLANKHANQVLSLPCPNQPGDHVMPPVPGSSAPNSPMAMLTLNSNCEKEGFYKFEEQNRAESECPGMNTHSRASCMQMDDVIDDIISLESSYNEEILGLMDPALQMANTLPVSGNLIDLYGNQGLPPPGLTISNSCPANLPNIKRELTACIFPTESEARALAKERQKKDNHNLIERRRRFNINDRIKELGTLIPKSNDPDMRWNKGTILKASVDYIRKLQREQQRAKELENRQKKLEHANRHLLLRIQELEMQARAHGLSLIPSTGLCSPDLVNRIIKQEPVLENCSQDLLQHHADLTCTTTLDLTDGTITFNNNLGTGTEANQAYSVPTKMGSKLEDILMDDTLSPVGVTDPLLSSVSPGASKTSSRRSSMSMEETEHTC
Numbers without * were called inactive; . = no result given.

SMILES	GPR151 activ	TEAD-YAP inh	FBW7 act	MITF primary
COc1cc(Nc2nc(-c3ccc(C(N)=O)cc3)nc3c2ncn3C(C)C)cc(OC)c1OC	1	41*	0	16
COc1cccc2c1N[C@@H](c1ccc(C(=O)O)cc1)[C@H]1CC=C[C@@H]21	0	-4	-1	63*
CC(CCc1ccccc1)Nc1ncnc2sccc12 (stereo not drawn)	2	51*	0	8
c1ccc(-c2nc3ccc(Cc4ccc5nc(-c6ccccn6)[nH]c5c4)cc3[nH]2)nc1	0	34*	0	27
COCCN1C(=O)/C(=C\c2cc(C)n(-c3ccc(Cl)cc3)c2C)C(C(=O)OC)=C1C	-1	-6	0	15
Cc1cc(O)cc(O)c1/C=N/NC(=O)c1ccc2c(c1)OCCO2	-1	56*	0	9
CC1(C)N=C(N)N=C(N)N1c1ccc(F)cc1	-1	6	0	1
OCC(O)C(OC1OC(CO)C(O)C(O)C1O)C(O)c1cnn(-c2ccccc2)n1 (stereo not drawn)	-1	15	0	11
CCOC(=O)c1ccc(CN(C(=S)Nc2ccc(C)c(Cl)c2)C(CC(C)C)C(=O)O)cc1 (stereo not drawn)	-1	14	0	-6
CC(C)CO/N=C1\C[C@@H](O)[C@@H](O)[C@@H]2[C@@H]3C(=O)N(Cc4ccccc4)C(=O)[C@@H]3CC[C@H]12	0	.	0	8
O=C(Nc1sc2c(c1C(=O)O)CCCC2)c1ccccc1F	-6	52*	0	10
O=C(Nc1cccc2ncccc12)c1ccc(N2CCCCC2)c([N+](=O)[O-])c1	1	32*	0	-12
Cc1cccc(N(Cc2ccccc2F)S(C)(=O)=O)c1	0	1	1	7
CC(=O)Nc1ccccc1-c1nc2ccc(C(=O)NCc3ccccc3)cc2[nH]c1=O	3	9	1	20
CCOC(=O)C1=C(C)N=c2s/c(=C/c3ccc(NC(C)=O)cc3)c(=O)n2C1c1ccccc1OC(C)C (stereo not drawn)	0	-2	0	0
COc1ccc(CCNc2nc(SCC(=O)N3CCN(c4ccccc4)CC3)nc3ccccc23)cc1OC	1	36*	1	10
COc1ccc(O)c(C2=Nc3ccccc3N=C(c3ccc(C(C)(C)C)cc3)C2)c1	2	56*	0	7
O=C(Nc1nc(-c2c[nH]c3ccccc23)cs1)c1n[nH]c(=O)c2ccccc12	2	36*	0	-4
CCOC(=O)c1cc2cccc(NS(=O)(=O)c3ccc(C)cc3)c2[nH]1	0	39*	0	5
O=C(Sc1cccc2cccnc12)N1CCOCC1	-1	3	0	13
COc1ccc(-c2nc(NC(N)=S)ncc2C)cc1F	0	3	0	-5
COc1ccccc1N=c1scc(-c2ccc(OC)c(OC)c2)n1CCCO	1	42*	0	11
CCC(=O)NC(c1cccs1)c1cc(Cl)c2cccnc2c1O (stereo not drawn)	0	23	-1	19
Cc1sc2ncn(CC(=O)Nc3ccccc3F)c(=O)c2c1S(=O)(=O)N1CCOCC1	0	-3	0	-12
CNCC#CCOc1ccc(OC)cc1	1	-5	1	41
SMILES	GPR151 activ	TEAD-YAP inh	FBW7 act	MITF primary
O=[N+]([O-])c1ccc(O)c(/C=N/Nc2ccc(Cl)nn2)c1	1	46*	0	-11
COc1ccc(N2CCN(C(=O)CN(c3cccc(C)c3C)S(C)(=O)=O)CC2)cc1	0	7	0	7
Cc1cc(C)n(-c2ncc(-c3ccc([N+](=O)[O-])cc3)cn2)n1	-1	59*	0	-4
COc1ccc(C(=O)Nc2ccc(-c3cn4ccsc4n3)cc2)c(OC)c1	0	-15	2.0*	-5
c1cncc(CNc2nc(Nc3cnccn3)nc3c2ncn3-c2ccsc2)c1	-1	59*	0	24
CCc1ccc(-c2c3c4n(c(-c5ccc(OC)cc5)nn4c2C(=S)Nc2ccccc2)CCCC3)cc1	-1	8	0	3
CCOC(=O)C1=C(C(=O)OCC)SC(=C2C(=S)C(C)(C)N(C(=O)c3ccccc3)c3c(OCC)cccc32)S1	2	9	0	2
COCc1cc(CN2CCN(c3ccccc3OC)CC2)c(O)c2ncccc12	4	42*	0	107*
N#C/C(=C\c1ccc(OC(=O)c2cc(F)c(F)cc2Cl)cc1)c1nc2ccccc2[nH]1	0	-20	0	-5
CCN1C(=O)C(=Cc2ccc(-c3ccc(C(C)=O)cc3)o2)C(=O)N(CC)C1=S	1	-7	0	78*
COc1ccc(C)cc1-n1c(C)cn2c3c(=O)n(C)c(=O)n(C)c3nc12	1	45*	0	8
COc1cccc(N2CCN(Cc3ccco3)CC2)c1	-1	-6	0	23
Cc1ccc2occ(CN3CCN(c4ccccc4)CC3)c(=O)c2c1	3	-3	0	23
COc1cccc(NC(=O)c2ccc(NC(C)=O)cc2)c1	1	-23	1	11
Cc1ccc(/C=C2\N=C(c3ccco3)OC2=O)cc1	-1	13	0	17
COc1cccc(C2CC(=O)C=C(NCc3ccccc3OC)C2)c1 (stereo not drawn)	0	52*	1	12
Clc1ccc(CN2CCN(/N=C/c3c(Cl)nc4sccn34)CC2)cc1	2	40*	0	9
O=C1c2ccccc2C(=O)c2c1oc1c3c(ccc21)OCN(CCCN1CCOCC1)C3	-1	81*	0	22
CCCS(=O)(=O)c1c(S(=O)(=O)CCC)c2ccc(C(C)=O)cn2c1C(=O)c1ccc(C)cc1	1	5	0	15
Cc1cccc(C)c1OCC(=O)N/N=C/c1ccccc1O	1	51*	0	13
Clc1ccccc1CNc1ncnc2ccccc12	2	48*	0	8
COc1ccc(C(=O)N=c2nc3ccccn3s2)cc1	-7	70*	0	11
CCCCOc1ccc(N2C(N)=NC(N)=NC2(C)C)cc1	0	37*	0	3
Cc1nc(C)n(-c2ccc(Nc3cc(-c4cnn(C)c4)ccn3)cc2)n1	-1	20	1	8
CCOC(=O)c1[nH]c(C)c(C(=O)c2ccc(C)cc2)c1C	1	34*	0	6
SMILES	GPR151 activ	TEAD-YAP inh	FBW7 act	MITF primary
Cc1cc(C(C)(C)C)ccc1OCCCNCCN	4	1	0	10
Cc1cc(C(=O)COC(=O)C2=COCCO2)c(C)n1Cc1cccs1	-4	62*	0	-2
COC(=O)c1ccc(C)c(NS(=O)(=O)c2ccc(SC)cc2)c1	0	47*	1	15
CN1CCN(C(=O)c2cccc(-c3cncc(-c4ccc(O)cc4)n3)c2)CC1	3	4	0	10
CC1(C)NC(=O)N(CN2CCN(S(=O)(=O)c3cccc(C(F)(F)F)c3)CC2)C1=O	-2	0	0	-12
Cc1ccc(OCCN2CCNCC2)c([N+](=O)[O-])c1	0	-20	0	50
